# Data published in PubChem BioAssay (EPA / NIEHS).
# “And” between values parts separate entries of the source, which are not always exact repeats. Equal entries are not always repeated. Inconclusive results are not listed. Some compounds were tested as several samples or in several runs, with calls that do not always agree. The source made the active and inactive calls. The calls were made as follows: active = hit-call score of the fitted dose curve at least 0.9, where 1 is the maximum; inconclusive = response in the unintended direction; inactive = score below 0.9.
# Experiments:
# [1] = biological target: Estrogen receptor (Homo sapiens) + Estrogen receptor beta (Homo sapiens) (UniProt P03372+Q92731); experiment: OT_ER_ERaERb_1440: Odyssey Thera (OT) 24-hour HEK293T Protein-Complementation Assay for Estrogen Receptor-alpha/-beta Homodimer (AID 2283356);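 also: heteromer of ER alpha and ER beta binding domains; hits raise reporter fluorescence and both agonists and antagonists give an increase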
# Summary of the method: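 Readout: mean fluorescence intensity in nucleus (agonists) or nucleus plus cytoplasm (antagonists), read by laser scanning cytometer after 24 h compound exposure of HEK293T cells carrying ERα/ERβ LBD fragment-complementation constructs; DMSO baseline.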
# [2] = biological target: Estrogen receptor beta (Homo sapiens) (UniProt Q92731); experiment: OT_ER_ERbERb_0480: Odyssey Thera (OT) 8-hour HEK293T Protein-Complementation Assay for Estrogen Receptor-beta/-beta Homodimer (AID 2283357);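 also: active means signal gain over DMSO baseline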
# Summary of the method: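 Cells (HEK293T, stable ER-beta LBD PCA pair) are treated 8 hours, fixed and Draq5-stained; signal is fluorescence intensity increase relative to vehicle, fitted in the gain direction.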
# [3] = biological target: human Peroxisome Proliferator-activated Receptor alpha (PPARa), PPARA (gene 5465) (UniProt Q07869); experiment: NVS_NR_hPPARa: NovaScreen (NVS) Nuclear Receptor Binding Assay for human Peroxisome Proliferator-activated Receptor alpha (PPARa) (AID 2283359);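 also: activity means loss of TR-FRET signal versus DMSO baseline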
# Summary of the method: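 Chemicals were first screened in duplicate at 25 uM, and active ones were retested across concentration series. Binding was monitored by TR-FRET one hour after dosing, with decreased signal against DMSO counted as activity.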
# [4] = biological target: Retinoic acid receptor alpha (Homo sapiens) (UniProt P10276); experiment: NVS_NR_hRAR_Antagonist: NovaScreen (NVS) Nuclear Receptor Binding Assay for human Retinoic Acid Alpha Receptor Antagonism (RAR) (AID 2283358)
# Summary of the method: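 TR-FRET, cell-free, antagonist format; 2 h incubation after dosing; DMSO = baseline; signal loss fitted; 25 uM duplicate primary, then conc. series.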
# [5] = biological target: Retinoic acid receptor alpha (Homo sapiens) (UniProt P10276); experiment: NVS_NR_hRARa_Agonist: NovaScreen (NVS) Nuclear Receptor Binding Assay for human Retinoic Acid Alpha Receptor Agonism (RAR) (AID 2283361)
# Summary of the method: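 Readout is time-resolved fluorescence resonance energy transfer after a 2 h exposure of cell-free extracted receptor protein. Initial testing used 25 uM in duplicate, with concentration-response follow-up for active chemicals.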
# [6] = biological target: Nuclear receptor subfamily 1 group I member 2 (Homo sapiens) (UniProt O75469); experiment: NVS_NR_hPXR: NovaScreen (NVS) Nuclear Receptor Binding Assay for human Pregnane X Receptor (PXR) (AID 2283365);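 also: a drop in FRET signal versus DMSO baseline means the compound binds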
# Summary of the method: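 TR-FRET signal read at 2 h in a cell-free human PXR binding format. DMSO served as negative control and baseline; activity scored as signal loss. Single-concentration duplicate screen (25 uM), then concentration-response follow-up.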
# [7] = biological target: Glucocorticoid receptor (Homo sapiens) (UniProt P04150); experiment: NVS_NR_hGR: NovaScreen (NVS) Nuclear Receptor Binding Assay for human Glucocorticoid Receptor (GR) (AID 2283363);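 as to AC50: activity is loss of specific radioligand binding signal relative to DMSO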
# Summary of the method: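 Competitive displacement of a labelled ligand was measured on cell-free receptor preparations after 16 h exposure. Initial testing used 25 uM in duplicate with plate controls; confirmed actives went into concentration series.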
# [8] = biological target: human Thyroid Receptor Alpha (TRa), THRA (gene 7067) (UniProt P10827); experiment: NVS_NR_hTRa_Antagonist: NovaScreen (NVS) Nuclear Receptor Binding Assay for human Thyroid Receptor Alpha Antagonism (TRa) (AID 2283362);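 also: activity is loss of signal relative to DMSO baseline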
# Summary of the method: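 AlphaLISA chemiluminescent immunoassay readout, taken 1 h post-dosing in a cell-free system with extracted protein. Activity was scored as signal loss against DMSO negative control, from duplicate single-concentration (25 uM) testing followed by concentration-response follow-up.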
# PGR (gene 5241) = PGR (gene 5241) (UniProt P06401); experiment: NVS_NR_hPR: NovaScreen (NVS) Nuclear Receptor Binding Assay for human Progestron Receptor (PR) (AID 2283360);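 also: active means loss of bound radioligand signal versus DMSO baseline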
# Summary of the method: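 Cell-free radioligand binding using receptor protein extracted from T47D cells, read by scintillation counting 18 hours after dosing. Loss of signal relative to DMSO baseline indicates displacement; primary screen single concentration 25 uM in duplicate, actives followed in concentration series.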
# human Peroxisome Proliferator-activated Receptor alpha (PPARa), PPARA (gene 5465), sequence (Q07869 whole entry, looked up): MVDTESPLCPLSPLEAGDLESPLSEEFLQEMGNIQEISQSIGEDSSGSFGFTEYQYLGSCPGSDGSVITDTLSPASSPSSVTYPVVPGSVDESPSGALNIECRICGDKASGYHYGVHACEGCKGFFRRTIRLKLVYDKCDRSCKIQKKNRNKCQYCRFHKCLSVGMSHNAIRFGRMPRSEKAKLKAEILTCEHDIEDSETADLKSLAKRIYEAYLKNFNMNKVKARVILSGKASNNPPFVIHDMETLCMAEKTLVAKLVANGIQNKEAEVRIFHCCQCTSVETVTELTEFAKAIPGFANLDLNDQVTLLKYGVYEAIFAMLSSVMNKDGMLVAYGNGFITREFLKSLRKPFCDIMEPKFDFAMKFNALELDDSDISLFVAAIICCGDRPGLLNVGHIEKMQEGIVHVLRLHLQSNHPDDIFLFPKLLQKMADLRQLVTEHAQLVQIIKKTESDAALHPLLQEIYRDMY
# Glucocorticoid receptor (Homo sapiens), sequence (P04150 whole entry, looked up): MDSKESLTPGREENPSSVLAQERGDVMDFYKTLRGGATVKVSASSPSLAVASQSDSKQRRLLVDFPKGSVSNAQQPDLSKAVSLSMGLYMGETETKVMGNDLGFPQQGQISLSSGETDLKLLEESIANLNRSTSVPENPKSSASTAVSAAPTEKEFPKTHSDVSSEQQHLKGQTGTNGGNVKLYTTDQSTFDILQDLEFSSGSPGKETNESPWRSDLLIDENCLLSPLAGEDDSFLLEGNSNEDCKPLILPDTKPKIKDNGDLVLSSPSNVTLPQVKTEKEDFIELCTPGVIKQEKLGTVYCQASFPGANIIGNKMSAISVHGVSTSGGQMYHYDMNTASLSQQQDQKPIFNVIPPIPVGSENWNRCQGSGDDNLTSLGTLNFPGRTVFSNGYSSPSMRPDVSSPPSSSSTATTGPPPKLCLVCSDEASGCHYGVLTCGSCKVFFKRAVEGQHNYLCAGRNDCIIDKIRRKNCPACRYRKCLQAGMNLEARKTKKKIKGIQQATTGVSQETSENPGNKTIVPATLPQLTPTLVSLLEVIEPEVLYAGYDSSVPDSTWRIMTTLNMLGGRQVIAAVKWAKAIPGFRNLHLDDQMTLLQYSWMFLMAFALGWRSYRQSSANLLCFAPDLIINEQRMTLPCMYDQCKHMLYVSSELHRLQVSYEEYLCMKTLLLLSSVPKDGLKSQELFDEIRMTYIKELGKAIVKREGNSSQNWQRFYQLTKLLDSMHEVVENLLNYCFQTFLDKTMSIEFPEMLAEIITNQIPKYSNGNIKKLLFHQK
# Estrogen receptor (Homo sapiens) + Estrogen receptor beta (Homo sapiens), sequence (P03372 whole entry, looked up, the tested form may be a part): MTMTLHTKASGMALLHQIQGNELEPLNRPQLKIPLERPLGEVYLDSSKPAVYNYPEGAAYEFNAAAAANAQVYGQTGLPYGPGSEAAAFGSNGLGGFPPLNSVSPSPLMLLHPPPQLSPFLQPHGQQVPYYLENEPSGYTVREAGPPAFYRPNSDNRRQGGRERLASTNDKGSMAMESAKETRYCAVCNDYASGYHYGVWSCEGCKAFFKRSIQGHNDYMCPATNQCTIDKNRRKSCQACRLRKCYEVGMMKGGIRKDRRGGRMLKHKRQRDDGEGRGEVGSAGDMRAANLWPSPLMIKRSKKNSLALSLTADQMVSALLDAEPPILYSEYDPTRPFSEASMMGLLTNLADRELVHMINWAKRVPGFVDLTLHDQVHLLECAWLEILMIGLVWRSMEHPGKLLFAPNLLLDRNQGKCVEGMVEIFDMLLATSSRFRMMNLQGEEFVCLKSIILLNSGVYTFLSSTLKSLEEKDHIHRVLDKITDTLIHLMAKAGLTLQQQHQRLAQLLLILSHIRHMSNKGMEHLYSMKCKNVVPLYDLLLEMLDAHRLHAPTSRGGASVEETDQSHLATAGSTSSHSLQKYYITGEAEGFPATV
# Estrogen receptor (Homo sapiens) + Estrogen receptor beta (Homo sapiens), sequence (Q92731 whole entry, looked up, the tested form may be a part): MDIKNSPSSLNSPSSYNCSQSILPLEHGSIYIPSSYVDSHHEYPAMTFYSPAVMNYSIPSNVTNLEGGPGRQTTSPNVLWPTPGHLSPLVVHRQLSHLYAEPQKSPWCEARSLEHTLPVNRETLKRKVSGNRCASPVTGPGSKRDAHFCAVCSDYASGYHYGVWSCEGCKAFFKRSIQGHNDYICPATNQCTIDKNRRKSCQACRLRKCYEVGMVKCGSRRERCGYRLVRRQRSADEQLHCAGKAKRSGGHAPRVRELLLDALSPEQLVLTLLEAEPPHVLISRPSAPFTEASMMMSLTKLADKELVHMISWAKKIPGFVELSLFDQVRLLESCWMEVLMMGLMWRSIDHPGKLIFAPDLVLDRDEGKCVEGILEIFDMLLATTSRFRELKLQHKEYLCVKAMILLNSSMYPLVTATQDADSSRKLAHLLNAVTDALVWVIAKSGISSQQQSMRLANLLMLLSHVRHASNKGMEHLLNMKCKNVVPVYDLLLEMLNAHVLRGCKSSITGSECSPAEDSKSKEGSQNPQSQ
# Nuclear receptor subfamily 1 group I member 2 (Homo sapiens), sequence (O75469 whole entry, looked up): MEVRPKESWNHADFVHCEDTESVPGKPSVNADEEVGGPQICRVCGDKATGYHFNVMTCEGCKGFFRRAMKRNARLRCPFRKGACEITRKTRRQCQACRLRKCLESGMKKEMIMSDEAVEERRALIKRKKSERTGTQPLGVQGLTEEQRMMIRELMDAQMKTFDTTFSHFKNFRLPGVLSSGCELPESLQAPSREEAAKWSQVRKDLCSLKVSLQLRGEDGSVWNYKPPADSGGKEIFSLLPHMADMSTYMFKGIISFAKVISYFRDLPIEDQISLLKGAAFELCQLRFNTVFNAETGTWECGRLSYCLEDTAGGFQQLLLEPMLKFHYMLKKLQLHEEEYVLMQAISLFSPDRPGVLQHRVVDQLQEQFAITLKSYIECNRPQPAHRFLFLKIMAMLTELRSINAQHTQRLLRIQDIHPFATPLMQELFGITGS
# Retinoic acid receptor alpha (Homo sapiens), sequence (P10276 whole entry, looked up): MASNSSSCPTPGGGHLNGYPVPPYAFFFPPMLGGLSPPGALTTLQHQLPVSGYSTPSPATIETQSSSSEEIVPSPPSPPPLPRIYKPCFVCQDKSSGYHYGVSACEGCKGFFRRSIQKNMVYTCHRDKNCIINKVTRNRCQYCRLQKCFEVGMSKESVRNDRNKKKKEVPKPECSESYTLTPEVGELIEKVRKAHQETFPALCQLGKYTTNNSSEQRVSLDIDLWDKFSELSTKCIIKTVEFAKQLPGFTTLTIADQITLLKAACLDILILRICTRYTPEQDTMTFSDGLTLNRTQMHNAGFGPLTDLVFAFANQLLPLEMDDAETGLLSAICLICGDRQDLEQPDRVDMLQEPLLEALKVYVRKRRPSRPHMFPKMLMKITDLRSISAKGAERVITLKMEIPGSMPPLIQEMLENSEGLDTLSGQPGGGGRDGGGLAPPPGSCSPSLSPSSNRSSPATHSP
# Estrogen receptor beta (Homo sapiens), sequence (Q92731 whole entry, looked up, the tested form may be a part): as the sequence (Q92731 whole entry, looked up, the tested form may be a part) above
# PGR (gene 5241), sequence (P06401 whole entry, looked up): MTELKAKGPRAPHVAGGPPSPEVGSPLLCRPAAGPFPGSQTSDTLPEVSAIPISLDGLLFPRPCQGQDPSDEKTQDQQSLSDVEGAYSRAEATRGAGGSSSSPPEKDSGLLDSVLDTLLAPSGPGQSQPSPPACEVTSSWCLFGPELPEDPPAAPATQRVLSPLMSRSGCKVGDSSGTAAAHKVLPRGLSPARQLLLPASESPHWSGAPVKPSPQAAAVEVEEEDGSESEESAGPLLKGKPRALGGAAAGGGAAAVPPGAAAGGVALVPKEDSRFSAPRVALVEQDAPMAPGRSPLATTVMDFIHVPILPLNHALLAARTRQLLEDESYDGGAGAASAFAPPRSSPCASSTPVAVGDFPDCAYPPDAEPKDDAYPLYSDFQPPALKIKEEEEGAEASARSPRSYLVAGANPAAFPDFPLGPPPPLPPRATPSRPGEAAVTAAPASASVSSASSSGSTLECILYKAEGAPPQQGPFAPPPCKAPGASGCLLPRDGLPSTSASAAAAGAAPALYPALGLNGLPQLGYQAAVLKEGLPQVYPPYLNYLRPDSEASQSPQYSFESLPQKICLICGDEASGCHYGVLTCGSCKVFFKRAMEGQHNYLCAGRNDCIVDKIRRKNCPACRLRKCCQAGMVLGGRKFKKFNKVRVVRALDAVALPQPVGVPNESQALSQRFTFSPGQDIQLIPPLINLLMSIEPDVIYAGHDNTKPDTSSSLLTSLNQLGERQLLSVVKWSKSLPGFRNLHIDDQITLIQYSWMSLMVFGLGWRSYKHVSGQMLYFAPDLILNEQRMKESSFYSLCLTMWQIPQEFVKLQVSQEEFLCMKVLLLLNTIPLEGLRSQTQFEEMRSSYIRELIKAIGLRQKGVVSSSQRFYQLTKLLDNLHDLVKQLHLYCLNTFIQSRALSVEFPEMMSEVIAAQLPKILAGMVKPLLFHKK
# human Thyroid Receptor Alpha (TRa), THRA (gene 7067), sequence (P10827 whole entry, looked up): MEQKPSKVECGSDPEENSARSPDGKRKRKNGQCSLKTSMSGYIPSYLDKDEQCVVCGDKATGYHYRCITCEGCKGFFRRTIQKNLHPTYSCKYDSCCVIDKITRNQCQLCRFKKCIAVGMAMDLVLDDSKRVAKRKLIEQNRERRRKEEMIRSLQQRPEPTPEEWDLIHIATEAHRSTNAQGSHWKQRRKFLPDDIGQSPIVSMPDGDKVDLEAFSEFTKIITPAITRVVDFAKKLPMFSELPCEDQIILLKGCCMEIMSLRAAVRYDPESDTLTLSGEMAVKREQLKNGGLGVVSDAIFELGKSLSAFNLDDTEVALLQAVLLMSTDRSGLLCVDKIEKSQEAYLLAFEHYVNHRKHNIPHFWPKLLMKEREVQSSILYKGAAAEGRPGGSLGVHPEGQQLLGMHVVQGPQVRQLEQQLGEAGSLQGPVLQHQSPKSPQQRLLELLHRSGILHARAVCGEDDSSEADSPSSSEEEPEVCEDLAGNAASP
smiles,measurement,setting,value
CC(=O)c1ccc2ccccc2c1,AC50,[1],31.6 µM (active)
same,outcome,[2],inactive
same,outcome,[3],inactive
CCCCCCCCCCO[C@@H]1O[C@H](CO)[C@@H](O)[C@H](O)[C@H]1O,outcome,[1],inactive
same,outcome,[2],inactive
CC(C)(C)c1ccc(S)cc1,outcome,[1],inactive
same,outcome,[2],inactive
CCCCN(CCCC)CCCCCCN(CCCC)CCCC,outcome,[1],inactive
same,outcome,[2],inactive
same,outcome,[3],inactive
CCO[Si](CC)(OCC)OCC,outcome,[1],inactive
same,outcome,[2],inactive
same,outcome,[4],inactive
same,outcome,[5],inactive
same,outcome,[6],inactive
O=C(OCc1ccccc1)c1ccccc1O,AC50,[1],44.5 µM (active)
same,AC50,[2],54.6 µM (active)
CC(CCO)CC(C)(C)C (stereo not drawn),AC50,[1],40.9 µM (active)
same,outcome,[2],inactive
CCCCCC(=O)O[C@]1(C(C)=O)CC[C@H]2[C@@H]3CCC4=CC(=O)CC[C@]4(C)[C@H]3CC[C@@]21C,AC50,[1],4.65 µM (active)
same,outcome,[2],inactive
same,AC50,[7],0.0187 µM (active)
same,outcome,[6],inactive
CC(C)(C)C1CCC(O)CC1 (stereo not drawn),outcome,[1],inactive
same,outcome,[2],inactive
CCC(=O)OC(C)(C)C1CC=C(C)CC1 (stereo not drawn),outcome,[1],inactive
same,outcome,[2],inactive
CC(=O)c1ccc(O)cc1,outcome,[1],inactive
same,outcome,[2],inactive
c1ccc(OCCOc2ccccc2)cc1,outcome,[1],inactive
same,outcome,[2],inactive
NC(=O)c1cccnc1,outcome,[1],inactive
same,outcome,[2],inactive
CCCC(O)C(CC)CO (stereo not drawn),outcome,[1],inactive
same,outcome,[2],inactive
CC(=O)Nc1cc(S(=O)(=O)O)cc2cc(S(=O)(=O)O)c(N=Nc3ccccc3)c(O)c12,outcome,[1],inactive
same,outcome,[2],inactive
same,AC50,[8],9.8 µM (active)
CCC(C)COC(=O)CC(C)C (stereo not drawn),outcome,[1],inactive
same,outcome,[2],inactive
C=C1CC[C@H]2O[C@]2(C)CC[C@@H]2[C@@H]1CC2(C)C,outcome,PGR (gene 5241),inactive
CCNC(=S)NCC,outcome,[1],inactive
same,outcome,[2],inactive
same,outcome,[6],inactive
c1ccc2c(c1)-c1ccc3ccc4cccc5cc-2c1c3c45,outcome,[7],inactive
CCC(C)(C)C1CCC(=O)CC1,outcome,[6],inactive
CCCCCCCCCCOC(=O)c1ccccc1C(=O)OCCCCCCCC,outcome,[1],inactive
same,outcome,[2],inactive
same,outcome,[7],inactive
same,outcome,[6],inactive
CC/C(=C(\c1ccccc1)c1ccc(OCCN(C)C)cc1)c1ccccc1,outcome,[4],inactive
same,outcome,[3],inactive
same,outcome,[5],inactive
same,AC50,[7],3.08 µM (active) and 6.38 µM (active)
same,outcome,[7],inactive
same,outcome,[6],inactive
CC1=CCC(=C(C)C)CC1,outcome,[6],inactive
[O-]/[N+](=N\O)c1ccccc1,outcome,[2],inactive
same,outcome,[6],inactive
CCCCCCCCCCCCS,outcome,[1],inactive
same,outcome,[2],inactive
same,outcome,[6],inactive
CC(=O)OC/C=C(C)/C=C/C=C(C)/C=C/C1=C(C)CCCC1(C)C,outcome,[1],inactive
same,outcome,[2],inactive
same,AC50,[6],2.21 µM (active)
CCCCCCCCCCCCOCCOS(=O)(=O)O,AC50,[4],16.2 µM (active)
same,AC50,[3],5.08 µM (active)
same,AC50,[6],25 µM (active)
NCCN1CCNCC1,outcome,[1],inactive
same,outcome,[6],inactive
CCCCCCOc1ccc(O)cc1,AC50,[1],11.9 µM (active)
same,AC50,[2],11.9 µM (active)
same,outcome,[6],inactive
C=CC(O)CCCCC (stereo not drawn),outcome,[6],inactive
CC(C)C(=O)c1ccccc1,outcome,[1],inactive
same,outcome,[6],inactive
CC(=O)Oc1c(C)c(C)c2c(c1C)CC[C@@](C)(CCC[C@H](C)CCC[C@H](C)CCCC(C)C)O2,outcome,[6],inactive
CCC(C)(CCCC(C)C)OC(C)=O (stereo not drawn),outcome,[1],inactive
same,outcome,[2],inactive
same,outcome,[6],inactive
CCCCC/C=C\C=C\C(=O)OCC,outcome,[1],inactive
same,outcome,[2],inactive
same,AC50,[6],9.24 µM (active)
O=C(O)C1=NN(c2ccc(S(=O)(=O)O)cc2)C(=O)C1,outcome,[6],inactive
O=S1(=O)CC(Cl)(Cl)C(Cl)(Cl)C1,AC50,[7],25 µM (active)
COC(=O)C(C)Oc1ccc(Oc2ncc(C(F)(F)F)cc2Cl)cc1 (stereo not drawn),outcome,[2],inactive
c1ccc2scnc2c1,outcome,[1],inactive
same,outcome,[2],inactive
same,outcome,[6],inactive
CC(=O)C1C(=O)C=C(C)OC1=O (stereo not drawn),outcome,[2],inactive
O=C(c1ccc(OCCN2CCCCC2)cc1)c1c(-c2ccc(O)cc2)sc2cc(O)ccc12,AC50,[3],6.51 µM (active) and 6.99 µM (active) and 5.41 µM (active)
same,AC50,[7],6.7 µM (active) [middle of 4 runs]
same,AC50,[6],1.7 µM (active) and 3.59 µM (active) and 1.46 µM (active)
CCCCCC1CCC(=O)O1 (stereo not drawn),outcome,[1],inactive
same,outcome,[2],inactive
same,outcome,[6],inactive
O=C1OC2(c3ccc(O)cc3Oc3cc(O)ccc32)c2ccccc21,outcome,[2],inactive
same,AC50,[7],25 µM (active)
C=CC(=O)OCC(CO)(COC(=O)C=C)COC(=O)C=C,AC50,[7],4.96 µM (active)
CC1(C)CC(=O)CC(C)(C)N1,outcome,[7],inactive
CN(C)C(=O)Nc1ccccc1,outcome,[1],inactive
same,outcome,[6],inactive
CCC(C)(C)C1CCC(OC)CC1 (stereo not drawn),outcome,[1],inactive
same,outcome,[2],inactive
same,outcome,[6],inactive
CC(CO)(CO)[N+](=O)[O-],outcome,PGR (gene 5241),inactive
CN(C)C,outcome,[1],inactive
same,outcome,[6],inactive
